Assay outcomes deposited in PubChem BioAssay by several laboratories.
PKA-R1A activ – activators of PKA-R1A holoenzyme, primary screen, biochemical, fluorescence polarization, Cy5-IP20, bovine R1A, mouse PKAc; PKA-R1A dissociation; scaled: DMSO 0%, 113 µM cGMP 100%; activation, % at 11.4 µM; 0.083% of 340,000 active;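 active = percent activation above the mean of all tested compounds plus 3 SD, cut at about 19% in these data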;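 note: higher means more PKAc released from R1A so a rise in polarization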
PKA-R2B activ – activators of PKA-R2B holoenzyme, primary screen, biochemical, fluorescence polarization, Cy5-IP20, human; cAMP-dependent protein kinase catalytic subunit beta (Homo sapiens) + cAMP-dependent …; PKA-R2B holoenzyme dissociation; R2B truncated from residue 108, S112A mutant; 0% DMSO only, 100% 113 µM cGMP; activation, % at 11.4 µM; 0.079% of 340,000 active;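 active = activation above a cutoff set at the mean over all compounds plus 3 SD, cut at about 18% in these data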;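 note: higher means more holoenzyme dissociation and a rise in polarization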
Rpn11 inh – Rpn11 (PSMD14) deubiquitinase inhibitors, primary screen, biochemical, fluorescence polarization, uHTS; 26S proteasome non-ATPase regulatory subunit 14 (Homo sapiens), O00487; human 26S proteasome, Ub4-pepOG fluorescence polarization; 20S core pre-blocked with epoxomicin; calls only at 20 µM; 0.59% of 360,000 active; AID 588493, 2011;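 active = inhibition at 20 µM, scaled to each plate's controls, above about 33%, limit read from the data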
Neddylation inh – inhibitors of cullin neddylation, primary screen, biochemical, TR-FRET, uHTS, NAE and Ubc12; AID 651699, 2012; 0.58% of 360,000 active; NEDD8-conjugating enzyme Ubc12 (Homo sapiens) + NEDD8-activating enzyme E1 regulatory …; inhibition, % at 25 µM; in the data active = inhibition above about 36%
Target sequence (P61081 whole entry, looked up): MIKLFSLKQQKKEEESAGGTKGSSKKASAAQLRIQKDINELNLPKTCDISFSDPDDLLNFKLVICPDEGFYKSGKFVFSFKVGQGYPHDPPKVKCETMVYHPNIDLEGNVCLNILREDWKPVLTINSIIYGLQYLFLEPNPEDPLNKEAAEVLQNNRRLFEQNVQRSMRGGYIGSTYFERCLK
Target sequence (Q13564 whole entry, looked up): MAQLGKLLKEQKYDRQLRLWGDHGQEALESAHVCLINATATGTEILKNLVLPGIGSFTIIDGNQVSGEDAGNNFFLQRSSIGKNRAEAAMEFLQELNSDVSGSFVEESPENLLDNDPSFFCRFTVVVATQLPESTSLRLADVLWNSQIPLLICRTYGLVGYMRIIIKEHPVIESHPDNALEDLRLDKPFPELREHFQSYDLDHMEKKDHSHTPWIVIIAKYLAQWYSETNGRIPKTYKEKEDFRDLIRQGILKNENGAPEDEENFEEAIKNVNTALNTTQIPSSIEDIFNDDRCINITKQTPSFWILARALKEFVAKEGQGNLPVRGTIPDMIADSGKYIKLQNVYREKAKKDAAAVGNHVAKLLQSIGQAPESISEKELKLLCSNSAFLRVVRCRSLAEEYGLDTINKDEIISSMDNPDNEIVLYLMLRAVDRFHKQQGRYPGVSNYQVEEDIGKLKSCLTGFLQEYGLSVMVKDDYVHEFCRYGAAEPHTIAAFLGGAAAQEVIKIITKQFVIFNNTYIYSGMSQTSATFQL
Neddyl inh conf – blockade of NEDD8 conjugation to cullin – biochemical, TR-FRET, single concentration, confirmation. shares compounds with Neddylation inh. TR-FRET cullin neddylation biochemical assay. calls only at 25 µM. 13% of 1,800 active; in the data active = inhibition above about 40%;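 note: neddylation substrate is the cullin 1 ring ligase complex with SKP2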
* hit, by the source's call; i = inactive; / = not tested or not shown; + = active, no number. Shown are actives, neighbours in structure and some others; about 1.3% of the full set was active somewhere.

SMILES	PKA-R1A activ	PKA-R2B activ	Rpn11 inh	Neddylation inh	Neddyl inh conf
COc1ccc(-c2cc3nc(NCCN4CCCC4)n(C)c(=O)c3s2)cc1OC	/	/	i	49.5*	+
CCc1ccc(N(C(=O)c2snc(C(N)=O)c2N)C(C(=O)NC2CCCC2)c2ccco2)cc1 (stereo not drawn)	-1.1	-0.6	i	40.6*	i
Cc1ccc(C)c(N2CC(C(=O)Nc3cc(C)on3)CC2=O)c1 (stereo not drawn)	-1.5	-2.8	i	-8.4	/
CCN(CC)c1cc(C)c2cc(NC(=O)c3ccccc3F)ccc2n1	2.4	-8.0	i	14.9	/
Cc1nc2c(n1O)CCC/C2=N\O	-6.3	-5.6	i	-3.5	/
CC(OC(=O)Cn1[nH]c(=O)c2ccccc2c1=O)C(=O)Nc1ccc(F)cc1 (stereo not drawn)	-7.7	-8.7	i	11.4	/
COc1ccc(CN(C)C(=O)CSc2nnc(C3CC3)n2C2CC2)cc1	3.2	-2.0	i	3.3	/
CCCCn1c2nc3ccccc3nc2c2c(=O)n(CCC)cnc21	-4.9	-5.8	i	/	/
CC(OC(=O)c1cccc(N(C)C)c1)C(=O)N1CCc2ccccc2C1 (stereo not drawn)	-2.6	-11.0	i	/	/
Cc1cc(=O)oc2cc(OCC(=O)Nc3c(C)n(C)n(-c4ccccc4)c3=O)c(Cl)cc12	-4.1	1.2	i	40.5*	i
CCCCC(=O)OCC(=O)N1N=C(c2c[nH]c3ccccc23)C(O)C1c1ccc(OC)cc1 (stereo not drawn)	-10.8	1.4	i	44.5*	i
Cc1onc(-c2ccccc2)c1C(=O)Nc1ccc2c(C)cc(=O)oc2c1	3.9	-5.7	i	40.6*	i
O=C(CSc1nncn1-c1ccccc1)Nc1cc(F)ccc1F	3.6	2.9	i	-10.7	/
C[C@@H](NC(=O)c1nc[nH]c1C(=O)NCc1ccccc1)c1ccccc1	-2.0	-0.6	i	-4.1	/
Cc1ccc2nc(-c3ccc(NC(=O)COCC(=O)O)cc3)sc2c1	-4.3	4.5	i	44.6*	+
O=C(NCc1ccccc1)C1=C[C@H](c2ccc3c(c2)OCO3)C[C@H](OCc2ccc(CO)cc2)O1	-3.8	-7.1	i	1.2	/
Cc1ccc2nc(SCC(=O)N3CCC(Cc4ccccc4)CC3)nc(=O)n2c1	0.3	2.8	i	-2.2	/
Cc1ccc(NC(=O)/C=C\C(=O)NCC(=O)O)cc1	-8.0	1.3	i	-1.2	/
N#Cc1ccc(/C=C/C(=O)c2ccco2)cc1	-8.9	0.1	i	-0.3	/
COc1cccc(N=c2oc3cc(O)ccc3cc2C(=O)NCC2CCCO2)c1 (stereo not drawn)	-22.2	0.0	i	43.6*	i
CC(C)c1ccc(NC2CCCN(C(=O)C3=NN(C)C(=O)CC3)C2)cc1 (stereo not drawn)	3.7	-5.5	i	0.5	/
O=c1c(-c2ccccc2)nc2ccccc2n1C(c1ccccn1)c1nc2ccccc2[nH]1 (stereo not drawn)	/	/	/	40.6*	i
COCCCN1C(=O)C(CC(=O)NC(c2ccccc2)c2ccccc2)CC(C(=O)N(C(C)C)C(C)C)=C1C (stereo not drawn)	/	/	i	1.0	/
Nc1ccc(C(=O)N/N=C/c2cn(Cc3cccc(F)c3)c3ccccc23)cc1	3.9	-6.9	i	43.5*	i
COc1ccc(/C=C/c2ccccc2)cc1[C@H]1[C@H]2C=CC[C@@H](C)[C@@H]2C(=O)N1Cc1ccccc1	-9.8	-6.0	i	29.9*	i
SMILES	PKA-R1A activ	PKA-R2B activ	Rpn11 inh	Neddylation inh	Neddyl inh conf
O=C(OCC(=O)N1CCOCC1)c1cc(-c2ccccc2)nc2ccccc12	-18.6	-4.0	i	-2.8	/
COc1cc(-c2cc(NC(C)=O)c3ncc(-c4ccc(C(C)=O)cc4)n3c2)cc(OC)c1OC	/	/	i	41.9*	i
Cc1cccc(NC2=NCC(=O)N2Cc2cccs2)c1	-5.4	6.0	i	4.5	/
CCCc1cc(=O)n2[nH]c(-c3cc(OC)c(OC)c(OC)c3)nc2n1	-1.4	-1.9	i	39.0*	i
Cc1cc(C(=O)N/N=C/c2c(C)[nH]c3ccccc23)n[nH]1	-10.2	-1.1	i	0.9	/
CCN(C(=O)COC(=O)COc1ccc(Cl)c(C)c1)C1CCS(=O)(=O)C1 (stereo not drawn)	-0.6	0.0	i	6.5	/
Cc1ccc(C(=O)c2oc3ccccc3c2NC(=O)c2cc(-c3cc(C)ccc3O)n[nH]2)cc1	-11.3	-12.2	i	39.5*	i
Cn1c(=O)oc2cc(S(=O)(=O)N3CCCC3)ccc21	-0.8	2.7	i	2.6	/
O=C(Nc1ccc(Cl)cc1)N(CCCN1CCOCC1)Cc1cccs1	1.8	7.6	i	3.2	/
O=C(Nc1ccc2c(c1)OCO2)c1cc(-c2cccc(O)c2)on1	9.4	8.5	i	25.6	/
O=C(N/N=C/c1cccnc1)c1ccc(CN2c3cccc4cccc(c34)S2(=O)=O)cc1	-11.8	-12.1	i	46.2*	+
Cc1ccc(C(=O)N2CCN(c3ccc(N4CCOCC4)nn3)CC2)cc1	-6.5	-5.3	i	60.7*	/
CC1CCCC(NC(=O)COC(=O)c2cccs2)C1C (stereo not drawn)	-4.4	4.1	i	6.2	/
O=[N+]([O-])c1cc(-c2nnc(-c3ccccc3)o2)ccc1Oc1ccc(Cl)cc1	13.0	-6.0	i	-0.1	/
COc1ccccc1CCn1cnc2c3cc(C)ccc3n(C)c2c1=O	2.6	5.9	i	43.1*	/
Cc1ccc2sc(N3CCN(CCNC(=O)c4ccco4)CC3)nc2c1C	1.4	-5.2	i	3.2	/
COc1ccc(Nc2nc(C)nc3c2oc2ccccc23)cc1	0.1	-4.2	i	/	/
CC(=O)Nc1ccccc1OCC(=O)NC1CCCCC1C (stereo not drawn)	-14.7	-3.7	i	-29.8	/
O=C(NCCCN1CCCC1)c1ccc(CS(=O)(=O)c2ccc(Br)cc2)o1	8.5	-4.4	i	1.2	/
COc1ccc(C(=O)OC(C)CN2CCOCC2)cc1OC (stereo not drawn)	-3.5	0.7	i	39.6*	i
Cc1cc(=O)oc2cc(OCc3nnc(-c4ccccc4Br)o3)ccc12	0.9	-11.6	i	43.7*	i
CCn1c(=O)n(CC)c2cc(N3CCCC3)c(NC(=O)c3ccccc3OC)cc21	-6.5	-2.1	i	33.7	/
COc1cccc(Nc2nc3ccccc3nc2NS(=O)(=O)c2ccc(NC(C)=O)cc2)c1	-14.8	-4.7	i	50.9*	/
CC(C)(C)NC(=O)CN(C(=O)C1(C)CC(=O)N=C2C=CC=CN21)C1CCCC1 (stereo not drawn)	0.1	2.5	i	/	/
CC(C)Cc1nc(N2CCCCC2)c(C#N)c2c1CCC2	-1.0	-1.5	i	39.0*	/
CCC(=O)Nc1nnc(-c2ccncc2)s1	7.2	-0.6	i	52.2*	/
CCCCOC(=O)Cc1c(O)c2ccccc2[nH]c1=O	-2.1	3.4	i	23.4	/
